Measurements: the supplement of paper PMC6555819

Legend:
Test in all cases: PBM binding z-score (relative to random genomic background probes); higher = stronger binding; sequences stand for … in GC…GCGATTGACAGCGTAGAATGAAGG
[1] = tested on: RARb homodimer (NR concentration 270 nM)
Method in brief: (§1)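 Binding z-scores take random background probes as their reference. They come from custom Agilent 4×180K protein-binding microarrays incubated 1 h with ligand-free nuclear receptor dimers, with antibodies against each partner (one per run) detecting binding. Scanned fluorescence was regression-normalized.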

[2] = tested on: RARg:RXRa (NR concentration 270 nM, RXRa partner concentration 90 nM)
Method in brief: as §1

[3] = tested on: RARg homodimer (NR concentration 270 nM)
Method in brief: as §1

[4] = tested on: RXRa DBDmut IVT, anti-RXR (DBD mutation: RXRa K156A/R161A, NR concentration 90 nM)
Method in brief: as §1

[5] = tested on: RXRa homodimer (NR concentration 180 nM)
Method in brief: as §1

[6] = tested on: THRa:RXRa (NR concentration 90 nM, RXRa partner concentration 90 nM)
Method in brief: as §1

[7] = tested on: THRa homodimer (NR concentration 90 nM)
Method in brief: as §1

[8] = tested on: VDR homodimer (NR concentration 270 nM)
Method in brief: as §1

Sequence | PBM binding z-score [1] | PBM binding z-score [2] | PBM binding z-score [3] | PBM binding z-score [4] | PBM binding z-score [5] | PBM binding z-score [6] | PBM binding z-score [7] | PBM binding z-score [8]
TCTATTAATTGATTAGGGCAACCGAAACAGCGGA | 0.555 | 0.404 | 0.432 | 0.717 | 0.315 | 0.691 | 0.741 | 1.36
CCTACTGGGCCATCAGGTCATTGAGATCAACGTT | 2.68 | 2.15 | 2.06 | 0.124 | 1.43 | 3.28 | 2.88 | 1.89
TAACCTAGGTCATTCAGGGGCCAGTATAGAAAGC | 3.95 | 6.73 | 5.25 | 2.62 | 3.87 | 3.83 | 1.26 | 2.58
CCTATTAGTTGACCATAAGGGCAATCGAAGCTCG | 1.72 | 1.12 | 1.22 | 0.557 | 0.516 | 1.47 | 1.18 | 1.13
CCTCCTGGGCCATTCAGAGGTCATTGATCATATG | 4.15 | 4.79 | 3.13 | 0.494 | 4 | 3.3 | 1.39 | 3.92
CCGACTGGGGCAAAGGTTCCCATACTCAGTACGA | 0.64 | 0.839 | 0.494 | -0.0939 | 0.724 | -0.141 | -0.168 | -0.00727
TAGCCTAGGTCATGCGGTCCAGTATAGTGTCGGC | 3.08 | 3.75 | 4.51 | 1.05 | 2.94 | 3 | 1.32 | 1.54
CCTATTAGTTGACCATAAGGGTAACCGAAGCTCG | 1.5 | 1.01 | 0.877 | 0.493 | 0.639 | 1.3 | 1.19 | 1.2
CGAACTAGTTCATCCAGGACAGTGAATACATTGA | 0.846 | 1.12 | 1.39 | 3.28 | 0.593 | 2.23 | 1.07 | 3.24
CCTACTGGGCCAAGGTCATGGATCAGTCAAAGCA | 3.54 | 4.16 | 3.48 | -0.0426 | 3.95 | 3.71 | 2.5 | 1.68
CCGACTGGGGCAAAGGTTACCGTACTCAGTACGA | 2.03 | 3.44 | 1.64 | -0.356 | 3.45 | 1.7 | -0.542 | -0.111
CAAACTAGGTCAAGGTCAAAGTCGGTTTGTGCCA | 5.13 | 6.18 | 6.97 | 3.21 | 6.34 | 4.35 | 3.74 | 4.46
GTACCAAGGTGTATAGGTCGTTGATGAGTAGGCG | 0.761 | 0.597 | 0.288 | 0.186 | 0.791 | 0.249 | -0.307 | 0.945
CAAACTAGGTCCAAGGTCAAAGTCGAGCCAACCA | 3.79 | 3.98 | 3.24 | 2.47 | 4.04 | 3.64 | 2.62 | 3.42
AGTCAAAGTTCTGGACGAGGTAACGTAAAGCACG | -0.148 | 0.171 | 0.32 | -0.639 | 0.0678 | 1.41 | 0.761 | -0.322
CAAACTAGGTCACGAAAGGTCAAACTCGAATGAC | 5.84 | 8.21 | 9.05 | 2.91 | 8.85 | 5.26 | 2.82 | 4.06
ATATGTAGGTTACATCCGGGTCAGTCAGGCTATG | 2.61 | 3.29 | 1.88 | 0.541 | 2.01 | 3.19 | 1.66 | 1.45
GAGACTGGGGCATCAGCAGGTTACCATAACTTAA | 1.46 | 0.941 | 0.703 | 0.142 | 0.509 | 1.3 | 0.361 | -0.0346
CGAACTAGGTCATTGACAGGACAGTGAATAGTAA | 2.71 | 4.63 | 4.21 | 2.33 | 2.61 | 2.98 | 0.802 | 0.793
CTCGAAAGTTCGGTTGAGGTGAGTATACGGATAA | 1.12 | 0.738 | 0.973 | 1.24 | 0.161 | 4.57 | 1.37 | 0.742
TAGCCTAGGTCAGTGGGCCAGTATAGTACGCATC | 2.1 | 2.45 | 3.58 | -0.571 | 1.03 | 1.29 | -0.197 | -0.446
CCTACTGGGCCATCAGGTCATTGGTATCAACGTT | 2.99 | 1.93 | 1.66 | 0.149 | 0.958 | 3.33 | 3.05 | 1.64
TCTATTAGTTGGAGGGCAACCGACGAGTCCGTTT | 1.31 | 0.442 | 0.781 | 1.47 | 0.834 | 0.528 | 0.592 | 1.86
CGAACTAGGTCATCCAGGACTGTGAATACATTGA | 2.93 | 4.02 | 4.47 | 2.26 | 2.62 | 2.95 | 1.17 | 1.39
GATACAGGGTCAGCTAGCGGCCAGAGTATGGAAA | 2.95 | 6.02 | 4.62 | 1.31 | 4.36 | 2.56 | -0.0331 | 0.352
CATCCTAGGTCAGGGCCAGTATAGGAGGAACGTT | 2.73 | 3.24 | 4.12 | 0.0171 | 2.22 | 2.52 | 0.878 | 0.11
ATCTCTTGGTAAAGTTCAGTGAAAGATCGATAGA | 2.41 | 2.08 | 2.53 | 2.06 | 1.04 | 0.889 | 0.154 | 2.21
CAAACTAGGTCAAGAGGTCAAGGTCCGCTTCCCG | 5.98 | 7.92 | 7.98 | 2.28 | 8.06 | 4.25 | 3.13 | 3.74
TCAGACAGGTGAAGGTGACTCAGGTACGCAGTCG | 1.6 | 0.814 | 0.949 | 0.889 | 0.995 | 1.66 | 0.461 | 0.358
